Data from PubChem BioAssay.
Calls of active or inactive are those of the source.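 The calls were made as follows: active = aptamer binding inhibition above 30%, about 3 SD of noise from non-fluorescent compounds; inactive = inhibition at or below 30%.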

Target: Beta-adrenergic receptor kinase 1 (Homo sapiens) (UniProt P25098)
Assay: GRK2 binders displacing RNA aptamer, biochemical, validation, human GRK2, bead flow cytometry (AID 488806)
Details: bead-bound GRK2, FAM-aptamer displacement, at 10 µM, hits give high values

Chain of Beta-adrenergic receptor kinase 1 (Homo sapiens) (P25098 whole entry, looked up): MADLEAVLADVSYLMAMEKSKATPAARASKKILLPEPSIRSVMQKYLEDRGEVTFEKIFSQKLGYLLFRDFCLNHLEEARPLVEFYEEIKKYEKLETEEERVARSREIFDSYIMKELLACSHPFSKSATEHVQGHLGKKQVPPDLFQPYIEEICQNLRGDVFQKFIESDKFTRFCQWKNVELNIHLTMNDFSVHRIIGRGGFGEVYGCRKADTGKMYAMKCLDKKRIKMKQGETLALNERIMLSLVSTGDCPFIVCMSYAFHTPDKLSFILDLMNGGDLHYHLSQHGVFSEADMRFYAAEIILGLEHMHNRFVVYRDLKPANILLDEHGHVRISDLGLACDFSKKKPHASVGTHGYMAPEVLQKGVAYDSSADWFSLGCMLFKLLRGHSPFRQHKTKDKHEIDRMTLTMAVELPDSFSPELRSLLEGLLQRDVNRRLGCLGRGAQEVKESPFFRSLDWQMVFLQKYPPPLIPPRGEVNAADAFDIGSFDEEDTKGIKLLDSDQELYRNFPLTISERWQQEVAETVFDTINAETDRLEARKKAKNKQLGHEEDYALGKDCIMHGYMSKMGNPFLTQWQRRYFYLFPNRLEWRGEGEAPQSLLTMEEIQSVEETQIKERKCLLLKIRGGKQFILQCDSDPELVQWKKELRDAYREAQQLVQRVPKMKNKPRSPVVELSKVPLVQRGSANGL

Aptamer binding inhibition, inactive:
Cc1ccc2[nH]c3c(c2c1)CN(C)CC3 5%, COc1ccc2[nH]c3c(c2c1)CCn1c-3nc2ccccc2c1=O -2%, CC(=O)O[C@H]1CSC[C@H]1NC(=O)c1ccccc1 -6%, CC(=O)Oc1ccc2occ(/C=N/c3cc(=O)[nH]c(=S)[nH]3)c(=O)c2c1 1%, O=C(O)CCSc1nc2ccccc2s1 7%, CCOc1ccc(C(=O)/C=C/c2cc(OC)c(OC)c(OC)c2)cc1 -3%, COC(=O)c1cc(OC)c(OC)c(OC)c1[N+](=O)[O-] 4%, COC(=O)c1[nH]c2ccccc2c1NC(=O)CN1CCN(C/C=C/c2ccccc2)CC1 0%, Cc1ncc([N+](=O)[O-])n1CC(C)O (stereo not given) 9%, Clc1ccccc1CN1CCc2sccc2C1 -1%, CC[C@]1(O)C[C@@H]2CN(CCc3c([nH]c4ccccc34)[C@@](C(=O)OC)(c3cc4c(cc3OC)N(C)[C@H]3[C@@](O)(C(=O)OC)[C@H](OC(C)=O)[C@]5(CC)C=CCN6CC[C@]43[C@@H]65)C2)C1 -13%, O=C(CCCN1CC=C(n2c(=O)[nH]c3ccccc32)CC1)c1ccc(F)cc1 -3%, CCOc1cccc(N2C(=O)CC(N(CCc3ccc(OC)c(OC)c3)C(=O)CC)C2=O)c1 (stereo not given) 2%, COC(=O)C1=C(C)NC(C)=C(C(=O)OC)C1c1ccccc1[N+](=O)[O-] -2%, CC(COc1ccccc1)NC(C)C(O)c1ccc(O)cc1 (stereo not given) -1%
